Assay results reported in PubChem BioAssay (Tox21).
“And” between values parts separate entries of the source, which are not always exact repeats. Equal values may be shown once. Results filed as inconclusive are left out. The source made the active and inactive calls. Unless noted, calls follow the shape of the dose curve; as a rule, active = well fitted curve in the direction sought with a large enough effect in the repeat runs; inconclusive = weak or mixed curves; inactive = no such curve, though single readings can be large; an effect the other way counts as inactive or inconclusive.

Assays:
[1] = test system: thyroid hormone receptor (rat, GH3 cells); experiment: qHTS assay to identify small molecule agonists of the thyroid receptor (TR) signaling pathway (AID 743066; calls by dose curve)
[2] = target: Estrogen receptor (Homo sapiens) (UniProt P03372); experiment: qHTS assay to identify small molecule antagonists of the estrogen receptor alpha (ER-alpha) signaling pathway (AID 743069; active = well fitted curve in the direction sought with a large enough effect in the signal ratio in the repeat runs, not every such curve was filed as active; the % refers to the signal ratio)
Estrogen receptor (Homo sapiens), sequence (P03372 whole entry, looked up): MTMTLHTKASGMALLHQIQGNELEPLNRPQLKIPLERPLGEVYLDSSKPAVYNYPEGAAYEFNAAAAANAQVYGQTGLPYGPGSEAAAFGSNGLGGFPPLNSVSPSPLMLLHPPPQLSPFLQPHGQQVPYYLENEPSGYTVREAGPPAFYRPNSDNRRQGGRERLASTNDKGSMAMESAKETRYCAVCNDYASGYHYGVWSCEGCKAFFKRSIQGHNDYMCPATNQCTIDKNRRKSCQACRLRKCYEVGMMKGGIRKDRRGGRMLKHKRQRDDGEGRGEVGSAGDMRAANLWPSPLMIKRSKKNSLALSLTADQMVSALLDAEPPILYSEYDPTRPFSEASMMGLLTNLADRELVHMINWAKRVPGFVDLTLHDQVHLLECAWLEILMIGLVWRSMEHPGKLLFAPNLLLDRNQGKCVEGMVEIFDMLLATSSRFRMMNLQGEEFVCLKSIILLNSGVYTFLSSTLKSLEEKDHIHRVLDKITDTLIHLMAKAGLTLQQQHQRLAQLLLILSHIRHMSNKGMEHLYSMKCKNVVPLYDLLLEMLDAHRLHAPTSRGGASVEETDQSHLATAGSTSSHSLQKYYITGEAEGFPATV
Summary of the method: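 Beta-lactamase FRET fluorescence is read after 2 hr at room temperature with LiveBLAzer B/G substrate. Before that, ER-alpha-bla HEK293 cells sit 4 hr after plating, then receive compound plus 17beta-estradiol and incubate 18 hr at 37C.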

[3] = qHTS assay to identify small molecule antagonists of the estrogen receptor alpha (ER-alpha) signaling pathway - cell viability counter screen (AID 743074; calls by dose curve;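 also: HEK293 cells carrying ER-alpha-UAS-bla reporter stimulated with 17beta-estradiol; nearly all actives have a fitted effect of over 45% in size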; also: potency is read from the fitted curve at half-maximal effect)
[4] = target: Estrogen receptor (Homo sapiens) (UniProt P03372); experiment: qHTS assay to identify small molecule agonists of the estrogen receptor alpha (ER-alpha) signaling pathway (AID 743075; calls by dose curve;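 also: HEK293 GripTite cells with ER-alpha and UAS-driven beta-lactamase reporter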; also: potency is read from the fitted curve at half-maximal effect)
[5] = target: Estrogen receptor (Homo sapiens) (UniProt P03372); experiment: qHTS assay to identify small molecule agonists of the estrogen receptor alpha (ER-alpha) signaling pathway using the BG1 cell line (AID 743079); also: nearly all actives have a fitted effect of over 20% in size; also: potency is read from the fitted curve at half-maximal effect
[6] = qHTS assay to identify small molecule antagonists of the estrogen receptor alpha (ER-alpha) signaling pathway using the BG1 cell line (AID 743080; calls by dose curve;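 also: BG1 cells stimulated with 17beta-estradiol alongside compound; series mostly up to about 70 µM; nearly all actives have a fitted effect of over 25% in size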)
Summary of the method: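 Luciferase inhibition measured with ONE-Glo after 30 min at RT in BG1Luc4E2 cells given test compounds and 17beta-estradiol for 21.5 h at 37 C; CellTiter-Fluor viability read in the same wells beforehand.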

[7] = qHTS assay to identify small molecule antagonists of the estrogen receptor alpha (ER-alpha) signaling pathway using the BG1 cell line - cell viability counter screen (AID 743081);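 also: compound given together with 17beta-estradiol as the ER stimulus; series mostly up to about 70 µM; nearly all actives have a fitted effect of over 45% in size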
Aromatase (Homo sapiens) = Aromatase (Homo sapiens) (UniProt P11511); experiment: qHTS assay to identify aromatase inhibitors (AID 743083); also: series mostly up to about 70 µM; nearly all actives have a fitted effect of over 55% in size
Aromatase (Homo sapiens), sequence (P11511 whole entry, looked up): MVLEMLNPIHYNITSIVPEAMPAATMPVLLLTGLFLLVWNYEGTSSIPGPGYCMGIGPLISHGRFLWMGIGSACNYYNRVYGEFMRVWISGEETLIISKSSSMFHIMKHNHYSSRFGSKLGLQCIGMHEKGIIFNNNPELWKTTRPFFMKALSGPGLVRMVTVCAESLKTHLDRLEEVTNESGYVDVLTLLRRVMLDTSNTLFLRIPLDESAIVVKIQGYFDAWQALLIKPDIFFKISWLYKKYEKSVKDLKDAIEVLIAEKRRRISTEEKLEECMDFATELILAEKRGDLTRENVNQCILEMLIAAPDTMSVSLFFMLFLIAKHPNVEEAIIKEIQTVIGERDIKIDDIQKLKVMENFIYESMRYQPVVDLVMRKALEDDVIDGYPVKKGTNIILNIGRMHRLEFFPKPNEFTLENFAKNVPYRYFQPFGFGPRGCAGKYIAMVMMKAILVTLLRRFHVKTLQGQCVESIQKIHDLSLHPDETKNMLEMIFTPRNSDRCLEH

[8] = qHTS assay to identify aromatase inhibitors - cell viability counter screen (AID 743084);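 also: cells stimulated with testosterone during compound exposure; nearly all actives have a fitted effect of over 55% in size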
[9] = qHTS assay to identify small molecule that activate the aryl hydrocarbon receptor (AhR) signaling pathway - cell viability counter screen (AID 743086);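 also: HepG2 liver cells carrying the AhR DRE luciferase reporter; series mostly up to about 70 µM; nearly all actives have a fitted effect of over 45% in size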
Summary of the method: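 HepG2-AhR-luc (HG2L7.5c1) cells, 4000/well, treated 24 h at 37 C with compound; viability measured as CellTiter-Fluor fluorescence after 30 min in the same wells as the luciferase read.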

[10] = target: Peroxisome proliferator-activated receptor gamma (Homo sapiens) (UniProt P37231); experiment: qHTS assay to identify small molecule agonists of the peroxisome proliferator-activated receptor gamma (PPARg) signaling pathway (AID 743094; active = well fitted activation curve with a large enough effect in the signal ratio in the repeat runs, not every such curve was filed as active; the % refers to the signal ratio)
Peroxisome proliferator-activated receptor gamma (Homo sapiens), sequence (P37231 whole entry, looked up): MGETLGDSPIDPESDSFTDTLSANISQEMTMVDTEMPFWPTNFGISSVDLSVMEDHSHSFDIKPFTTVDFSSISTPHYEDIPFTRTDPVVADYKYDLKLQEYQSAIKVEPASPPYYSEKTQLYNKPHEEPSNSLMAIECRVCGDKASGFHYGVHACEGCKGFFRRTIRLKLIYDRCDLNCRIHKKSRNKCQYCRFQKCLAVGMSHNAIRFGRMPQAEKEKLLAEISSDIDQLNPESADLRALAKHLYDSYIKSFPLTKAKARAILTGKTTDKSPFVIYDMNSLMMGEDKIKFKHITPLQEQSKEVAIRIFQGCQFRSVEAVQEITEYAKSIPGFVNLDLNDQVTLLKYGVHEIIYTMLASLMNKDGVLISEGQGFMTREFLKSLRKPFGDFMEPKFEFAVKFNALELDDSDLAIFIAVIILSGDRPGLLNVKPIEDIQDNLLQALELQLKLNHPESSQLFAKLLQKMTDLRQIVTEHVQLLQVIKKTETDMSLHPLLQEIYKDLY
Summary of the method: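 Fluorescence-based beta-lactamase readout in HEK293H PPARg UAS-bla cells after 17 h compound exposure (37C) and 1 h B/G FRET substrate incubation at room temperature.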

[11] = target: Peroxisome proliferator-activated receptor gamma (Homo sapiens) (UniProt P37231); experiment: qHTS assay to identify small molecule antagonists of the peroxisome proliferator-activated receptor gamma (PPARg) signaling pathway (AID 743191; calls by dose curve; also: series mostly up to about 63 µM; nearly all actives have a fitted effect of over 30% in size)
Summary of the method: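 GeneBLAzer PPARg UAS-bla HEK293H cells, 5 h post-plating, exposed to compounds 17 h at 37C. LiveBLAzer B/G FRET substrate added for 1 h at room temperature; beta-lactamase reporter read by fluorescence intensity.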

[12] = qHTS assay to identify small molecule antagonists of the peroxisome proliferator-activated receptor gamma (PPARg) signaling pathway - cell viability counter screen (AID 743194); also: nearly all actives have a fitted effect of over 55% in size
Summary of the method: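 Cytotoxicity counter screen in PPARg-bla HEK293H cells, same wells as reporter assay. Compounds plus 50 nM rosiglitazone (final) for 17 h at 37 C, then viability read by CellTiter-Glo luminescence.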

[13] = qHTS assay for small molecule agonists of the antioxidant response element (ARE) signaling pathway (AID 743202; active = well fitted activation curve with a large enough effect in the signal ratio in the repeat runs, not every such curve was filed as active; the % refers to the signal ratio)
Summary of the method: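 HepG2 ARE-bla reporter line, 2,000 cells/well; 5 h preincubation 37 C/5% CO2; compound (DMSO) 16 h 37 C; B/G FRET substrate 2 h RT; fluorescence intensity.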

[14] = qHTS assay for small molecule activators of the heat shock response signaling pathway - cell viability counter screen (AID 743209); also: nearly all actives have a fitted effect of over 50% in size
Summary of the method: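 To flag cytotoxic compounds, HSE-bla HeLa cells plated at 1500 cells/well were dosed for 5 h at 37 C, followed by the reporter FRET read and then CellTiter-Glo, with luminescence recorded 30 min after reagent addition.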

[15] = qHTS assay to identify small molecule agonists of the peroxisome proliferator-activated receptor delta (PPARd) signaling pathway - cell viability counter screen (AID 743211); also: nearly all actives have a fitted effect of over 55% in size
Summary of the method: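 PPARd-bla HEK293H cells (UAS-beta-lactamase reporter) were treated with compounds for 17 h at 37 C. Viability was then read in the same wells by CellTiter-Glo luminescence after 30 min at room temperature.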

[16] = qHTS assay to identify small molecule antagonists of the thyroid receptor (TR) signaling pathway (AID 743065)
Summary of the method: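 GH3.TRE-Luc rat pituitary cells (two TREs driving luciferase) were dosed with compound, then stimulated with 1 nM T3 (final) for 23.5 h at 37 C. ONE-Glo luminescence was the read-out, with CellTiter-Fluor fluorescence as the cytotoxicity counter-screen.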

[17] = qHTS assay for small molecule activators of the heat shock response signaling pathway (AID 743210; active = well fitted activation curve with a large enough effect in the signal ratio in the repeat runs, with a control signal flat, not every such curve was filed as active; the % refers to the signal ratio;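 also: HeLa cells with beta-lactamase reporter driven by heat shock elements; series mostly up to about 63 µM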)
Summary of the method: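 Beta-lactamase reporter read-out: FRET substrate fluorescence after 2.5 h at RT, following 5 h compound treatment at 37 C of HeLa cells carrying HSE-driven bla reporter; quantitative HTS format.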

[18] = qHTS assay for small molecule agonists of the antioxidant response element (ARE) signaling pathway - cell viability counter screen (AID 743203; calls by dose curve; also: nearly all actives have a fitted effect of over 55% in size)
Summary of the method: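 Parallel cytotoxicity read-out for the ARE-bla screen: HepG2 reporter cells, 16 hrs with compounds, then CellTiter-Glo luminescence.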

[19] = target: Aryl hydrocarbon receptor (Homo sapiens) (UniProt P35869); experiment: qHTS assay to identify small molecule that activate the aryl hydrocarbon receptor (AhR) signaling pathway (AID 743085);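 also: HG2L7.5c1 human HepG2 liver cells with stably integrated DRE-driven firefly reporter; series mostly up to about 70 µM; nearly all actives have a fitted effect of over 15% in size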
Aryl hydrocarbon receptor (Homo sapiens), sequence (P35869 whole entry, looked up): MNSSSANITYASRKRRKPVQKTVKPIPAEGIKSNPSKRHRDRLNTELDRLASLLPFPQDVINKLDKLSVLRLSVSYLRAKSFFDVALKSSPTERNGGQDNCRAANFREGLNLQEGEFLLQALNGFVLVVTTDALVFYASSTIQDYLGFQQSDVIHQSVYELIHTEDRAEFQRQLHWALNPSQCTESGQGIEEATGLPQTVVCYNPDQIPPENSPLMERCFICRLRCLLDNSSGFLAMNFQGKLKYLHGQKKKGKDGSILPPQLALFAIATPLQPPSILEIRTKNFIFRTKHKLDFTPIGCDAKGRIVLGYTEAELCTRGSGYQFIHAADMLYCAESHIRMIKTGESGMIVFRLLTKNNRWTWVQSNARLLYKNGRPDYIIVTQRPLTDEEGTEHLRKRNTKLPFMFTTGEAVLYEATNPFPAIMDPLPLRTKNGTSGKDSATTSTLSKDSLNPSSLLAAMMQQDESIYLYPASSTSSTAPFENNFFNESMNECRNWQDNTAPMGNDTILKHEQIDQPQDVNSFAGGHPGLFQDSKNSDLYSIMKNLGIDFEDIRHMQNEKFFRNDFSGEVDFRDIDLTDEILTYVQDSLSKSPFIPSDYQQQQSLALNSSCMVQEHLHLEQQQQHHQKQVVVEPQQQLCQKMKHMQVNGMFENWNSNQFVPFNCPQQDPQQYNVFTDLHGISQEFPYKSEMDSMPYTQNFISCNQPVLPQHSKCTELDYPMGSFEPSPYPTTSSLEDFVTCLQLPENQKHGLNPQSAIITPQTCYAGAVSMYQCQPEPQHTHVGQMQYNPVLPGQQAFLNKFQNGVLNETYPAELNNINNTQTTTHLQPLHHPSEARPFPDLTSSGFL
Summary of the method: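 HepG2 cells (HG2L7.5c1) stably carrying a firefly luciferase reporter driven by 20 dioxin responsive elements were exposed to compound for 24 h at 37C after a 5 h settling period; luminescence rise (ONE-Glo) indicated activation.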

Measured: Potency

Nc1c2c(nc3c1CCC3)CCCC2
not listed: [16] | [17] | [18] | [19]
inactive: all other assays above

C[N+](C)(CCOc1ccccc1)Cc1cccs1
not listed: [2] | [4] | [5] | [6] | [10] | [11] | [18] | [19]
inactive: all other assays above

CC(C)C(=O)OC(=O)C(C)C
inactive: [16] | [1] | [3] | [7] | [9] | [18] | [14] | [17] | [15]

C[N+]1(C)[C@@H]2CC(OC(=O)[C@H](CO)c3ccccc3)C[C@H]1[C@@H]1O[C@@H]12 (some centres not stated)
not listed: [2] | [6] | [16]
inactive: all other assays above

CCN(C=O)CC
inactive: [16] | [1] | [3] | [7] | [9] | [12] | [14] | [17] | [15]

O=C1NC(=O)C2CC=CCC12 (configuration not stated)
inactive: [16] | [1] | [3] | [7] | [9] | [18] | [14] | [17] | [15]

NO
not listed: [1] | [2] | [4] | [5] | [6] | [10] | [11] | [18]
inactive: all other assays above

N[C@H](C(=O)O)[C@@H](O)c1ccc(O)c(O)c1
not listed: [2] | [6] | [13] | [16]
inactive: all other assays above

Cc1nc2ccc(CN(C)c3ccc(C(=O)N[C@@H](CCC(=O)O)C(=O)O)s3)cc2c(=O)[nH]1
active: [3] 190 nM and 239 nM
not listed: [2] | [4] | [5] | [6] | [13] | [14] | [16] | [18]
inactive: all other assays above

CC(C#N)(CCC(=O)O)N=NC(C)(C#N)CCC(=O)O (configuration not stated)
not listed: [1] | [2] | [4] | [5] | [6]
inactive: all other assays above

CCO[Si](OCC)(OCC)c1ccccc1
inactive: [16] | [1] | [3] | [7] | [9] | [12] | [13] | [18] | [14] | [17] | [15]

Cc1nc(C2CCCCC2)c(-c2ccc(S(N)(=O)=O)c(F)c2)o1
inactive: [12] | [18] | [17] | [15]

COc1cc2c(cc1OC)-c1cc3ccc(OC)c(OC)c3c[n+]1CC2
inactive: [3] | [7] | Aromatase (Homo sapiens) | [9] | [10] | [11] | [12] | [13] | [18] | [14] | [15]

C[C@H]1[C@H](NC(=O)/C(=N/OC(C)(C)C(=O)O)c2csc(N)n2)C(=O)N1S(=O)(=O)O (stereo in doubt)
inactive: [3] | [7] | Aromatase (Homo sapiens) | [8] | [19] | [9] | [12] | [18] | [14] | [17] | [15]

NCCCC[C@H](N[C@@H](CCc1ccccc1)C(=O)O)C(=O)N1CCC[C@H]1C(=O)O
not listed: [1] | [2] | [4] | [5] | [6] | [16] | [17] | [18]
inactive: all other assays above

Cc1ccc(-c2ccccc2C#N)cc1
inactive: [11] | [12] | [13] | [18] | [14] | [17] | [15]

CC1=NS(=O)(=O)c2cc(Cl)ccc2N1
not listed: [1] | [2] | [3] | [11] | [16]
inactive: all other assays above

Cc1ccnc(NS(=O)(=O)c2ccc(N)cc2)n1
not listed: [1] | [13] | [16] | [19]
inactive: all other assays above

CC(C)[C@H]1CC[C@@H](C)CC1=O
not listed: [1] | [2] | [4] | [5] | [6] | [11] | [13] | [16]
inactive: all other assays above

CN(C)C(=O)Oc1ccc[n+](C)c1
active: [5] 26.6 µM
not listed: [1] | [16]
inactive: all other assays above

CC(C)COC(=O)c1ccc(N)cc1
active: [4] 26.8 µM [activator] | [5] 26.6 µM
not listed: [1] | [2] | [6] | [16] | [19]
inactive: all other assays above

NC(=O)NC1N=C([O][Al])NC1=O (configuration not stated)
inactive: [11] | [12] | [18] | [15]

CCCO[Si](OCCC)(OCCC)OCCC
not listed: [1] | [6] | [11] | [13] | [16] | [18]
inactive: all other assays above
